Experimental data published in PubChem BioAssay (NCATS).
Results filed as inconclusive are left out. Entries that show only a call come without a potency. Calls of active or inactive are those of the source. Calls come from the whole dose curve; as a rule, active = well fitted curve in the direction sought with a large enough effect in the repeat runs; inconclusive = weak or mixed curves; inactive = no such curve, though single readings can be large; an effect the other way counts as inactive or inconclusive.
Note: nearly all actives have a fitted effect of over 55% in size.
Potency is the fitted concentration of half-maximal effect.

What follows are compounds tested against Cytochrome P450 2D6 (Homo sapiens) (UniProt P10635) (assay: Cytochrome P450 family 2 subfamily D member 6 (CYP2D6) small molecule antagonists: luciferase biochemical (cell-free) qHTS assay (AID 1645840)). Conditions: P450-Glo CYP2D6 enzyme, luciferin luminescence, 1 h; series mostly up to 57.4 µM.
Chain of Cytochrome P450 2D6 (Homo sapiens) (P10635 whole entry, looked up): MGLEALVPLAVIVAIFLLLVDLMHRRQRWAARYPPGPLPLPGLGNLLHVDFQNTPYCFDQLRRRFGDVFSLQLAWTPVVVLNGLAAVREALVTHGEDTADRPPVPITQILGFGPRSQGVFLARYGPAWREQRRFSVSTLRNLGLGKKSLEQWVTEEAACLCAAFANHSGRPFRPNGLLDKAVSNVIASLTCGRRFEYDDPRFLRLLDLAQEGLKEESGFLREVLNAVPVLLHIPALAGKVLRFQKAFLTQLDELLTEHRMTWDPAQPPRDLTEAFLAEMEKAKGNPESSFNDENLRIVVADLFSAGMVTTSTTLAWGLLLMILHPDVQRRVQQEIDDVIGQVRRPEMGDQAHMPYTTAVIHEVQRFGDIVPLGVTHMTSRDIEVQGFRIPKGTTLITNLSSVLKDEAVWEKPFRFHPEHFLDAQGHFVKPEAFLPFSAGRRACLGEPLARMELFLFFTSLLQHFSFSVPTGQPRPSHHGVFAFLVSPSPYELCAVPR
Method in brief: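 P450-Glo CYP2D6 system: proluciferin substrate converted by enzyme to luciferin, read by luminescence proportional to activity. Enzyme-substrate mix with compound 10 min at room temperature, then NADPH regeneration 1 h before detection reagent.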
`COc1c(N2CCNC(C)C2)c(F)cc2c(=O)c(C(=O)O)cn(C3CC3)c12` (stereo not given) was tested, and the Potency was “inactive”.
In the case of `CCOc1cc(N)c(Cl)cc1C(=O)NCC1CN(Cc2ccc(F)cc2)CCO1` (stereo not given), the Potency is reported as 15.5 µM (active).
With `CO[C@@H]1[C@@H](OC(N)=O)[C@@H](O)[C@H](Oc2ccc3c(O)c(NC(=O)c4ccc(O)c(CC=C(C)C)c4)c(=O)oc3c2C)OC1(C)C` the Potency was “inactive”.
With `CN1CCCC(n2nc(Cc3ccc(Cl)cc3)c3ccccc3c2=O)CC1` (stereo not given) the Potency was 0.617 µM (active).
For `S=P(N1CC1)(N1CC1)N1CC1`, the Potency was 53 µM (active).
In the case of `CCn1cc(C(=O)O)c(=O)c2cc(F)c(N3CCNCC3)nc21`, the Potency is reported as “inactive”.
In the case of `CC(C)(Sc1cc(C(C)(C)C)c(O)c(C(C)(C)C)c1)Sc1cc(C(C)(C)C)c(O)c(C(C)(C)C)c1`, the Potency is reported as “inactive”.
With `CCN(CC)CCn1c(=O)c(Cc2ccc(OC)cc2)nc2ccccc21` the Potency was 7.56 µM (active).

Each compound was assayed against Cytochrome P450 2C9 (Homo sapiens) (UniProt P11712) (assay: Cytochrome P450 family 2 subfamily C member 9 (CYP2C9) small molecule antagonists: luciferase biochemical (cell-free) qHTS assay (AID 1645842)). Conditions: P450-Glo CYP2C9 enzyme assay, luciferin luminescence; series mostly up to 57.4 µM.
Chain of Cytochrome P450 2C9 (Homo sapiens) (P11712 whole entry, looked up): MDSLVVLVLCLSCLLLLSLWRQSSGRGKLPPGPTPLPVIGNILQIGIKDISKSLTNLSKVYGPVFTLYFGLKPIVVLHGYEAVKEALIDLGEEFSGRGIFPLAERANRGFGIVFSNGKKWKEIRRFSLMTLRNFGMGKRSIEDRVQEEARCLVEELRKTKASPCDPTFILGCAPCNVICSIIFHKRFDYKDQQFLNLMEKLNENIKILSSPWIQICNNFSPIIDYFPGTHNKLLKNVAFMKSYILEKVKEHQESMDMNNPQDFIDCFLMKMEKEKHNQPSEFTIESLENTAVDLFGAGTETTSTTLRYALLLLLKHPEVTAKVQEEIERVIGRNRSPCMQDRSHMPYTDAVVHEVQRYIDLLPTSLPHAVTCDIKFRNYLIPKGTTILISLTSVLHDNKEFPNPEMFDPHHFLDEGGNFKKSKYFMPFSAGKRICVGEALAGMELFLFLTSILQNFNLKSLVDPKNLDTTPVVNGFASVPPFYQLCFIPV
Method in brief: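 P450-Glo CYP2C9 system: proluciferin substrate with enzyme in mix containing 0.4% BSA, 10 min at room temperature, then NADPH regeneration solution added and incubated 1 h at 37C. Detection reagent stopped reaction; luminescence read after 20 min as RLU.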
For `COc1cc2ncnc(Nc3cccc(Cl)c3)c2cc1OC`, the Potency was 8.49 µM (active).
With `CCOc1cc(N)c(Cl)cc1C(=O)NCC1CN(Cc2ccc(F)cc2)CCO1` (stereo not given) the Potency was “inactive”.
In the case of `CO[C@@H]1[C@@H](OC(N)=O)[C@@H](O)[C@H](Oc2ccc3c(O)c(NC(=O)c4ccc(O)c(CC=C(C)C)c4)c(=O)oc3c2C)OC1(C)C`, the Potency is reported as 3.09 µM (active).
`CN1CCCC(n2nc(Cc3ccc(Cl)cc3)c3ccccc3c2=O)CC1` (stereo not given) was tested, and the Potency was “inactive”.
For `CNCC[C@H](Oc1cccc2ccccc12)c1cccs1`, the Potency was “inactive”.
For `CCn1cc(C(=O)O)c(=O)c2cc(F)c(N3CCNCC3)nc21`, the Potency was “inactive”.
For `CCN(CC)CCn1c(=O)c(Cc2ccc(OC)cc2)nc2ccccc21`, the Potency was “inactive”.
